# Test results from PubChem BioAssay (Tox21).
# Where “and” joins values, the source holds several entries; their conditions need not be identical. Equal values may be shown once. Inconclusive results are not listed. Where a call stands in place of a potency, no number is given. More than one record can exist for a structure, and the calls need not agree. Calls of active or inactive are those of the source. Calls follow the shape of the dose curve; as a rule, active = well fitted curve in the direction sought with a large enough effect in the repeat runs; inconclusive = weak or mixed curves; inactive = no such curve, though single readings can be large; an effect the other way counts as inactive or inconclusive.
# What was measured:
# [1] = qHTS assay to identify small molecule antagonists of the retinoid acid receptor (RAR) signaling pathway - cell viability counter screen (AID 1159551); also: nearly all actives have a fitted effect of over 35% in size
# In short: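 Measured by luminescent ATP detection, viability reflects C3RL4 cells treated 6 h at 37 C with test chemicals in the presence of 1 uM (final) retinol.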
# [2] = qHTS assay to identify small molecule antagonists of the estrogen related receptor (ERR) signaling pathway from Tox21 library - cell viability counter screen (AID 1224834); also: nearly all actives have a fitted effect of over 30% in size; also: potency is read from the fitted curve at half-maximal effect
# In short: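 Seeded ERR cells were rested 6 h at 37 C/5% CO2 before compounds, positive and negative controls or DMSO were added. Incubation continued for 17.5 h, and viability was then quantified by CellTiter-Fluor fluorescence.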
# [3] = target: Luciferin 4-monooxygenase (Photinus pyralis) (UniProt P08659); assay: qHTS assay to identify small molecule inhibitors of firefly luciferase (AID 1224835); also: nearly all actives have a fitted effect of over 25% in size; also: potency is read from the fitted curve at half-maximal effect
# In short: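 Biochemical qHTS: compounds run as interplate titrations against purified firefly enzyme, with D-luciferin and ATP each at its KM concentration. Light output recorded by CCD imaging.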
# [4] = qHTS assay to identify small molecule antagonists of the retinoic acid receptor (RAR) signaling pathway (AID 1159552; also: nearly all actives have a fitted effect of over 50% in size; also: potency is read from the fitted curve at half-maximal effect)
# In short: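 RARE-luc C3RL4 cells; cpds + 1 uM (final) retinol, 6 hr, 37 C/5% CO2; luciferase reagent, 30 min RT, luminescence readout. Inhibitors of retinol-driven signal scored.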
# [5] = qHTS assay to identify small molecule agonists of the retinoic acid receptor (RAR) signaling pathway (AID 1159553); details: C3RL4 RARE luciferase reporter, agonist, 6 h; activation: at 73.3 µM (top of the series) unless noted
# In short: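 6 hr compound exposure (DMSO vehicle) of overnight-plated C3RL4 RARE-luc cells at 37 C; luminescence quantified after 30 min RT with luciferase reagent.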
# [6] = qHTS assay to identify small molecule antagonists of the estrogen related receptor (ERR) signaling pathway (AID 1224819; also: potency is read from the fitted curve at half-maximal effect; nearly all actives have a fitted effect of over 50% in size)
# In short: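 Compounds dissolved in DMSO were pin-transferred onto ERR cells that had been plated 6 h earlier, and cells were then incubated 18 h at 37 C; signal was luciferase luminescence via One-Glo.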
# [7] = qHTS assay to identify small molecule agonists of the estrogen related receptor (ERR) signaling pathway (AID 1224820)
# In short: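 Luminescence readout (One-Glo, 30 min RT) from NTP-supplied ERR cell line exposed to compounds for 18 h at 37 C. Cells seeded 2,000 per well and pre-incubated 6 h before pin-tool compound transfer.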
# [8] = qHTS assay to identify small molecule agonists of the estrogen related receptor signaling pathway with the pleiotropic PPARgamma coactivator (PGC) (AID 1224823)
# In short: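 Luminescence readout (One-Glo, 30 min RT) from PGC/ERR cell line treated 18 h at 37 C with pin-tool-delivered DMSO compound solutions; cells plated 6 h before dosing. Quantitative HTS format.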
# Luciferin 4-monooxygenase (Photinus pyralis), sequence (P08659 whole entry, looked up): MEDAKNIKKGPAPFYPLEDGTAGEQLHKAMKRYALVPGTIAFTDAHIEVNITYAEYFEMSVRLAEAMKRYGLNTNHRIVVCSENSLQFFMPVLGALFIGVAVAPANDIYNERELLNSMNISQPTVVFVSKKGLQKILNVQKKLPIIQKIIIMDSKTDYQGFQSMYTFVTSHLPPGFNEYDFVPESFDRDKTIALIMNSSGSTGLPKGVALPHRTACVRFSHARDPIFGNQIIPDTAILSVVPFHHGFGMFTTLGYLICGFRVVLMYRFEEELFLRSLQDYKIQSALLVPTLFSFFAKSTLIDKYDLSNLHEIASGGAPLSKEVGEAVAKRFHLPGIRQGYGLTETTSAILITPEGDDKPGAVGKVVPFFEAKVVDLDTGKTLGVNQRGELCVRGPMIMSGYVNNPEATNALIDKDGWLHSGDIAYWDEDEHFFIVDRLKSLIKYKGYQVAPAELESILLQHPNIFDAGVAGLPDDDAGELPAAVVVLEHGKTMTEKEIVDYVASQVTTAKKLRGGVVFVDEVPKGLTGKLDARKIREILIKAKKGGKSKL
smiles,measurement,setting,value
CC(C)OC(=O)C(O)(CC(=O)O)CC(=O)O,Potency,[1],inactive
same,Potency,[2],inactive
same,Potency,[3],inactive
Cc1cccc(C)c1NC(=O)c1ccc(N)cc1,Potency,[1],inactive
same,Potency,[2],inactive
same,Potency,[3],inactive
OCC(F)(F)F,Potency,[1],inactive
same,Potency,[2],inactive
same,Potency,[3],inactive
CCCCC/C=C\C/C=C\CCCCCCCC(=O)O,Potency,[1],inactive
same,Potency,[2],inactive
same,Potency,[3],78.3 µM (active) and inactive
COc1cccc(OC)c1C(=O)O,Potency,[1],inactive
same,Potency,[2],inactive
same,Potency,[3],inactive
O=C(/C=C/c1ccccc1)OC/C=C/c1ccccc1,Potency,[1],inactive
same,Potency,[2],inactive
same,Potency,[3],71 µM (active)
O=C(O)[C@H](O)[C@@H](O)[C@H](O[C@@H]1O[C@H](CO)[C@H](O)[C@H](O)[C@H]1O)[C@H](O)CO,Potency,[1],inactive
same,Potency,[3],inactive
CC(=O)Oc1cc2c(s1)CCN(C(C(=O)C1CC1)c1ccccc1F)C2 (stereo unspecified),Potency,[1],inactive
same,Potency,[2],inactive
same,Potency,[3],inactive
Cl[Si](Cl)(c1ccccc1)c1ccccc1,Potency,[1],inactive
same,Potency,[2],inactive
same,Potency,[3],inactive
OC1CCCc2ccccc21 (stereo unspecified),Potency,[1],inactive
same,Potency,[2],inactive
same,Potency,[3],inactive
O=C(O)c1cccc(C(F)(F)F)c1,Potency,[1],inactive
same,Potency,[2],inactive
same,Potency,[3],inactive
Cc1nc(-c2ccc(Cl)cc2)oc1COC(C)(C)C(=O)O,Potency,[1],inactive
same,Potency,[2],inactive
same,Potency,[3],inactive
Fc1ccc(C(c2ccc(F)cc2)N2CCNCC2)cc1,Potency,[1],inactive
same,Potency,[2],inactive
same,Potency,[3],inactive
CCO[C@@H]1O[C@H](C(COCc2ccccc2)OCc2ccccc2)[C@H](OCc2ccccc2)[C@H]1O (stereo partly specified),Potency,[1],inactive
same,Potency,[2],26.6 µM (active)
same,Potency,[3],inactive
CC1(C)[C@@H](O)CC[C@]2(C)[C@H]3C(=O)C=C4[C@@H]5C[C@@](C)(C(=O)O)CC[C@]5(C)CC[C@@]4(C)[C@]3(C)CC[C@@H]12,Potency,[1],inactive
same,Potency,[3],inactive
Nc1nc(-c2ccccc2)cs1,Potency,[2],inactive
CCC(C)[O-].CCC(C)[O-].CCOC(=O)/C=C(/C)[O-].[Al+3],Potency,[4],inactive
same,Potency,[5],inactive
CCCCCCCC/C=C\CCCCCCCCN,Potency,[2],inactive
same,Potency,[3],inactive
COc1cc(S(=O)(=O)O)c(C)cc1N=Nc1c(O)ccc2cc(S(=O)(=O)O)ccc12,Potency,[2],27.3 µM (active)
same,Potency,[3],63.3 µM (active)
Cc1cc(-c2ccc(N=Nc3cc(S(=O)(=O)O)c4ccccc4c3N)c(C)c2)ccc1N=Nc1cc(S(=O)(=O)O)c2ccccc2c1N,Potency,[1],inactive
same,Potency,[3],inactive
CCN(CC)C(=O)c1cc(S(=O)(=O)Cc2ccccc2)c(N2CCC(c3ccccc3)CC2)cc1N(CC)CCN(C)C,Potency,[4],21.4 µM (active)
same,Potency,[5],inactive
same,Potency,[2],19.1 µM (active)
same,Potency,[3],inactive
CC(=O)[C@H]1CC[C@H]2[C@@H]3CCC4=CC(=O)CC[C@]4(C)[C@H]3CC[C@]12C,Potency,[6],11.9 µM (active)
same,outcome,[7],inactive
same,outcome,[8],inactive
same,Potency,[2],30.5 µM (active) and 30.6 µM (active)
same,Potency,[3],inactive
